Screening data as filed in PubChem BioAssay.
PKM2 activator: activators of human pyruvate kinase M2; purified PKM2, Kinase-Glo ATP luminescence, activation; response scale: 0% is enzyme alone, no compound; 0.34% of 260,000 active; P14618; Potency, µM (highest dose often 57.5 µM), hits mostly activators; AID 1631; note: nearly all actives have a fitted effect of over 55% in size
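Purified hPK-M2 (>95%) run at intermediate activity with 0.1 mM ADP and 0.5 mM PEP in 50 mM imidazole pH 7.2, KCl, MgCl2; 1 h room temperature. ATP formed read by Kinase-Glo luminescence; normalized to uninhibited and no-enzyme controls.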
USP2a inh: USP2a (human) protease inhibition. AID 463254. 0.01% of 330,000 active. O75604. Potency, µM (top dose mostly 38.3 µM), usual class: inhibitors. USP2 core, Ub-CHOP2 coupled fluorogenic reporter, 485/531
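Cell-free coupled assay: 10nM USP2 core preincubated 30min RT with compound in Tris-HCl pH 8.0/CaCl2/CHAPS buffer, then 25nM Ub-CHOP2 and 25nM reporter substrate; fluorescence (Ex 485/Em 531) read after 60min RT, normalized to NEM inhibition, concentration-response curves fitted.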
ClpP mod: qHTS Assay for Activators of ClpP. ATP-dependent Clp protease proteolytic subunit (Bacillus subtilis (strain 168)), P80244. purified B. subtilis ClpP, FRET peptide cleavage, 20 min. Potency, µM (titrated, usually from 57.5 µM). 1.9% of 340,000 active. AID 651965, 2013; active = well fitted falling curve with a large enough effect; inconclusive = small, poorly fitted or top-dose-only effect; inactive = no such curve, though single readings can be large or run the other way; note: the source files actives as falling curves though it sought activators and does not explain the sign; nearly all actives have a fitted effect of over 65% in size
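FRET quenching reversal measured ClpP activation: 10 microg/mL B. subtilis ClpP at pH 8 with the FRET-FV decapeptide, read at 430 nm after 320 nm excitation. The 20-min minus 0-min signal was scaled between DMSO/no-enzyme wells and ADEP (5.8 microM final).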
IL-2 act: IL-2 activation; IL-2 activation reporter assay, cell-based qHTS; stimulated with anti-CD3/CD4/CD28 beads; in transgenic mouse T cells; activation, % (series mostly up to about 46 µM); 0.065% of 360,000 active; in the data active = activation above about 50%; inconclusive = mostly about 30% to 49%
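EGFP and DsRed fluorescence is measured by plate cytometry in unstimulated transgenic mouse T cells exposed to compound for 60 minutes, then stimulated 18 hours at 37 degrees C with anti-CD3/anti-CD4 beads plus anti-CD28.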
Integrin act MD: activators of alpha7 integrin expression for muscular dystrophy; alpha7betagal myoblasts, beta-gal FDG fluorescence, 48 h; Potency, µM (titrated, usually from 38.3 µM), usual class: activators; 0.064% of 350,000 active; AID 624291; note: nearly all actives have a fitted effect of over 60% in size
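Alpha7betagal+/- myoblasts (passage 13) were plated 16-24 hr, then exposed to compounds (1:260 dilution of DMSO stock) for 48 hours at 37C. After MPER lysis, β-galactosidase reporter activity was read as FDG fluorescence (ex 480/em 540) after 30 minutes.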
Pin1 inh: blocks the human prolyl isomerase Pin1; 0.009% of 390,000 active; Pin1 FP peptide displacement, HiFluor488, 10 min; Potency, µM (series often up to 115 µM), hits mostly inhibitors; Q13526; active = well fitted inhibition curve with a large enough effect in the polarisation, with a control signal flat, not every such curve was filed as active; inconclusive = small, poorly fitted or top-dose-only effect, or effect the other way, or a change in a side signal; inactive = no such curve, though single readings can be large or run the other way; the % refers to the polarisation
Numbers stand for hits; . = inactive; ? = inconclusive; / = not tested or not shown. Hits are enriched below; roughly 1.9% of the tested compounds scored in any of these assays. Unless noted, calls come from the whole dose curve; as a rule, active = well fitted curve in the direction sought with a large enough effect; inconclusive = small, poorly fitted or top-dose-only effect, or another doubt; inactive = no such curve, though single readings can be large; an effect the other way counts as inactive or inconclusive.

SMILES | PKM2 activator | USP2a inh | ClpP mod | IL-2 act | Integrin act MD | Pin1 inh
CCc1c(C)c2ccc(OCC(N)=O)cc2oc1=O | . | . | 6.31µM | . | . | .
Cc1oc(-c2cccs2)nc1CSCC(=O)N1CCC2(CC1)OCCO2 | . | . | 1.41µM | . | . | .
S=P(Nn1cnnc1)(c1ccc(Br)cc1)c1ccc(Br)cc1 | 28.2µM | . | / | . | . | .
Cc1cc2c(C(C)C)c(O)c(O)c(C=O)c2c(O)c1-c1c(C)cc2c(C(C)C)c(O)c(O)c(C=O)c2c1O | ? | 5.62µM | . | / | / | /
COc1ccccc1-n1c(CNCC2CCCO2)nc2ccccc2c1=O (centres undefined) | . | . | . | . | . | .
CC1CCC(C(C)C)C(OP(N)(=O)c2ccccc2)C1 (centres undefined) | . | . | . | . | . | .
Cc1c(N=Cc2c(O)n(Cc3ccco3)c(=O)[nH]c2=O)c(=O)n(-c2ccccc2)n1C | . | . | 11.2µM | . | . | .
Cc1cccc(C(=O)Nc2ccc(C(=O)OCc3cc(=O)n4nc(C5CC5)sc4n3)cc2)c1 | / | / | . | / | / | .
CC12CCC(=O)C=C1CCC1C2CCC2(C)C(O)CCC12 (centres undefined) | . | . | . | . | . | .
Cc1cc(N2CCOCC2)nc2ccc(NC(=O)CCC(=O)N3CCC4(CC3)OCCO4)cc12 | . | . | ? | . | . | .
COc1ccc(-c2nc(CSCC(=O)N3CCC4(CC3)OCCO4)c(C)o2)cc1OC | . | . | ? | . | . | .
CC(=O)C1C(N2CC2)CC2C3CCC4=CC(=O)CCC4(C)C3CCC21C (centres undefined) | / | / | 14.1µM | . | . | .
CCCCOc1ccc(C(=O)NCCc2csc(-c3ccc(OC)cc3)n2)cc1 | / | / | 22.4µM | / | / | ?
CCOc1cc(-c2nc3c(C)cccn3c2NCC2CCCO2)ccc1O (centres undefined) | . | . | 14.1µM | . | . | .
COc1ccc(C(=O)CCNc2ccc(F)cc2)cc1 | . | . | 28.2µM | . | . | .
COc1ccc(N2C(=O)C3[C@@H](C2=O)C2(Cl)C(Cl)=C(Cl)C3(Cl)C2(OC)OC)cc1 (some centres undefined) | . | . | 3.55µM | . | . | .
Cc1cc(NC(=O)c2cccn(Cc3ccccc3)c2=O)no1 | / | / | . | / | / | .
COC1=C(C)C(=O)c2c(c(COC(N)=O)c3n2C[C@@H]2[C@@H]3N2C)C1=O (some centres undefined) | / | / | . | / | / | /
CCN(CC)C(=O)c1ccc(NC(=O)CCCSc2ccccc2)cc1 | . | . | / | . | . | .
CCCCn1cnc2cc(NCc3cccc(OC)c3O)ccc21 | . | . | 31.6µM | . | . | .
CC1(C)Cc2c(sc3c2C(=O)NC(c2cccnc2)N3)CO1 (centres undefined) | . | . | 31.6µM | . | . | .
Cc1c(C)c2ccc(OCC(=O)N3CCC(C(=O)O)(c4ccccc4)CC3)cc2oc1=O | . | . | . | . | . | .
COc1ccc(OCCn2c(NC(=O)c3ccc(OC)cc3)nc3ccccc32)cc1 | / | / | . | / | / | ?
COc1ccc(OC)c(N=Cc2c(O)n(Cc3ccccc3)c(=S)[nH]c2=O)c1 | . | . | / | 79.6 | . | ?
CC1=NN(c2ccccc2)C(=O)/C1=C/c1c(O)[nH]c(=S)[nH]c1=O | . | . | 25.1µM | . | . | .
SMILES | PKM2 activator | USP2a inh | ClpP mod | IL-2 act | Integrin act MD | Pin1 inh
CN(C)C(=O)Oc1ccc(C(=O)c2ccccc2)cc1 | . | . | . | . | . | .
O=C(NCC(c1cccnc1)N1CCN(c2ccccc2F)CC1)Oc1ccccc1 (centres undefined) | . | . | 22.4µM | . | . | .
COc1ccccc1CNC(=O)CCC1N=C2c3ccccc3N=C(SCc3cccc(Cl)c3)N2C1=O (centres undefined) | / | / | ? | / | / | .
CN(C)CCN(Cc1ccccc1)c1ccnc(N(C)C)c1C#N | . | . | 31.6µM | . | . | .
C[C@@H]1CNC(=O)c2c(C(=O)Nc3ccc(CNC(=O)OC(C)(C)C)cc3)ncn21 | / | / | . | . | . | /
CC12CN3CC(c4ccccc4)(CN(C1)C31CCCCC1)C2=O | . | . | 12.6µM | . | . | .
O=C(Cc1ccccc1)Oc1ccc(N2C(=O)C3CCCCC3C2=O)cc1 (centres undefined) | . | . | . | . | . | .
O=C1NC(c2cccnc2)Nc2sc3c(c21)CCCC3 (centres undefined) | . | . | . | . | . | .
O=C(CSc1ccc(-c2ccco2)nn1)Nc1ccccc1 | 14.1µM | . | . | . | . | .
O=C(Cn1nc(-c2ccc(Cl)cc2)ccc1=O)N1CCC2(CC1)OCCO2 | . | . | . | . | 11.2µM | .
CCc1nnc(NC(=O)CSc2ccc(-c3ccco3)nn2)s1 | 15.8µM | . | / | . | . | .
COc1ccc(N=Cc2c(O)n(Cc3ccccc3)c(=S)[nH]c2=O)c(OC)c1 | . | . | . | . | . | ?
CCC1(C)Cc2ccccc2-c2c1c(=O)n(Cc1ccccc1)c1nnnn21 (centres undefined) | . | . | 31.6µM | . | . | .
O=C(c1cccn2c(=O)c3cc(Cl)ccc3nc12)N1CCC2(CC1)OCCO2 | . | . | 25.1µM | . | . | .
CCOc1ccc(-c2cn3c(n2)sc2cc(C(=O)N4CCCC(C)C4)ccc23)cc1 (centres undefined) | / | / | . | / | / | ?
Cc1cccc(Cn2c(=O)n(Cc3ccc(C(=O)NC4CCN(Cc5ccccc5)CC4)cc3)c(=O)c3ccccc32)c1 | / | / | . | / | / | .
Cc1cc(N2CCCCC2)nc2ccc(NC(=O)CCC(=O)N3CCN(c4cccc(Cl)c4)CC3)cc12 | / | / | 31.6µM | / | / | .
COC(=O)c1ccc(C(=O)OC)c(NC(=O)Oc2ccccc2)c1 | . | . | 2.82µM | . | . | .
CCN(CC(=O)Nc1ccccc1C(F)(F)F)C(=O)CCSc1ccc(F)cc1 | / | . | 12.6µM | . | . | .
Cc1cccn2c(NCC3CCCO3)c(C(C)C)nc12 (centres undefined) | . | . | 22.4µM | . | . | .
C=C1C=C(C(F)F)n2ncc(C(=O)NCc3ccccc3F)c2N1 | / | / | . | / | / | /
N#CC(C#N)=NNc1ccc(OC(F)(F)F)cc1 | . | / | / | / | / | /
O=C1SC(Cc2ccccc2)C(=O)N1c1ccccc1 (centres undefined) | . | . | . | . | 7.94µM | .
C[C@H]1CCCC=CC2C[C@H](O)C[C@@H]2[C@H](O)C=CC(=O)O1 (some centres undefined) | / | / | . | / | / | /
CC1CCC(C(C)C)C(OC(=O)COC(=O)c2ccccc2N)C1 (centres undefined) | . | . | 28.2µM | . | . | .
